The values that follow come from PMC7862700, “An all-to-all approach to the identification of sequence-specific readers for epigenetic DNA modifications on cytosine”.

Common to all, as to assay: DAPPL (digital affinity profiling via proximity ligation, sequencing); 10 mM Tris-HCl pH 7.5, 50 mM NaCl, 1 mM DTT, 4% glycerol, room temperature, 30 min; GST-TFs on glutathione beads, 16-mer random dsDNA library, 0.1% formaldehyde crosslink after washing; high values mean tight binding
Details in all cases: protein: recombinant; tags: N-terminal GST; dsDNA, one strand shown

Experiment [1] has as its target T1, ELK1 (Homo sapiens, UniProt P19419 1-428).
T1 sequence: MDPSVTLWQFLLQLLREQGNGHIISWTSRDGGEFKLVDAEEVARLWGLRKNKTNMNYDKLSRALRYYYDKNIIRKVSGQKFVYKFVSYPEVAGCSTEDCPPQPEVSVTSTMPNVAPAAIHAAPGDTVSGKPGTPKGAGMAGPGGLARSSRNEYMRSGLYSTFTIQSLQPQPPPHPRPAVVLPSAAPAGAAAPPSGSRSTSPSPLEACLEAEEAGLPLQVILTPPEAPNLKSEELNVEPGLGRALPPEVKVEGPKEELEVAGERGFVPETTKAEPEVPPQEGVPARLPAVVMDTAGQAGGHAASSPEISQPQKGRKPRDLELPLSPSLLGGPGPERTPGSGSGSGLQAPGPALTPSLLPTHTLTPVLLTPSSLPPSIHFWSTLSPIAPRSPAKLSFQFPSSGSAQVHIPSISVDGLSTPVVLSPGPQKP
A digest of the protocol:
(§1)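 GST fusions of human transcription factors were expressed in yeast and captured with glutathione beads. Once given DNA barcodes and pooled alongside a tag-only sample, they were incubated for 30 min at room temperature with 200 nmole of a random double-stranded 16-mer DNA library in Tris/NaCl/DTT/glycerol buffer, then washed, crosslinked (0.1% formaldehyde), proximity-ligated, PCR-amplified and sequenced on an Illumina NextSeq500. The binding signal of each hexamer is its read frequency for a factor divided by its frequency for the tag-only sample.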

Experiment [2] deals with T2, GABPA (Homo sapiens, UniProt Q06546 1-454).
T2 sequence: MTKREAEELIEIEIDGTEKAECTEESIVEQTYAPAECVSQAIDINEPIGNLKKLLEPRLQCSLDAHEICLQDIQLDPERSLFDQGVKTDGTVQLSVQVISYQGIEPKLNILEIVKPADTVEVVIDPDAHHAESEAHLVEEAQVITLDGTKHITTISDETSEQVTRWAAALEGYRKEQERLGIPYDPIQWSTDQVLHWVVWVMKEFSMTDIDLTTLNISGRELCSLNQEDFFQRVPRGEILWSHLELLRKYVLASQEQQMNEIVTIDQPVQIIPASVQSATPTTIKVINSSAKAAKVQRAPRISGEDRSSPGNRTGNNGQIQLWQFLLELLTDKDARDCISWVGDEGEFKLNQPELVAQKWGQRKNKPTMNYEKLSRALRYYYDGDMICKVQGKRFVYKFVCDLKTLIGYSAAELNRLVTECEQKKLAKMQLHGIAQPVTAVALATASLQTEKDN
The method in brief:
as §1

Experiment [3] concerns the target T3, ERG (Homo sapiens, UniProt P11308 1-479).
T3 sequence: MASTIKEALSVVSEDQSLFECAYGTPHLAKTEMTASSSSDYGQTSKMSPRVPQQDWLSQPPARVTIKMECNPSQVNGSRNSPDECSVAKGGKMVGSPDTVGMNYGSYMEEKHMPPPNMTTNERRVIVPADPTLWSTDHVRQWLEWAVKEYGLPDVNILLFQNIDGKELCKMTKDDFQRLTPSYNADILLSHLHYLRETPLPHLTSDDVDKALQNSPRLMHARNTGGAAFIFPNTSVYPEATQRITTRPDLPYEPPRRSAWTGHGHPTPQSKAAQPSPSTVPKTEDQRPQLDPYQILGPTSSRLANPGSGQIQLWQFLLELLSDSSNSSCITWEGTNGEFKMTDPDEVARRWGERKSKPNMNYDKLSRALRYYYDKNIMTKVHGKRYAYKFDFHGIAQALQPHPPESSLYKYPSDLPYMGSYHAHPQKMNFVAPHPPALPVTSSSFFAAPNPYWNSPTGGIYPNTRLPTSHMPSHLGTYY
A digest of the protocol: as §1

Experiment [4] addresses ELF1 (Homo sapiens, UniProt P32519 1-619). A digest of the protocol:
as §1

Experiment [5] has as its target T4, EHF (Homo sapiens, UniProt Q9NZC4 1-300).
T4 sequence: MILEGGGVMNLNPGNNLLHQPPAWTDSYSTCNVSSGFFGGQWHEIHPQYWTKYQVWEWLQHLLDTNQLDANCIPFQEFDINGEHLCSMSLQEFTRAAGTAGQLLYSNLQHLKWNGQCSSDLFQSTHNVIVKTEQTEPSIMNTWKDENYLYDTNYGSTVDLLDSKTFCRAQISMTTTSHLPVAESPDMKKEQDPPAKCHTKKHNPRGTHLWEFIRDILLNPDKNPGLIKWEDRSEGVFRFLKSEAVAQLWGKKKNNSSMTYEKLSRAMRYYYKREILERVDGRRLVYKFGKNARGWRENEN
The method in brief: as §1

The target in experiment [6] is SPI1 (Homo sapiens, UniProt P17947 1-270). A digest of the protocol:
as §1

For experiment [7], the target named is SPIB (Homo sapiens, UniProt Q01892 1-262). A digest of the protocol:
as §1

Experiment [8] concerns the target T5, FEV (Homo sapiens, UniProt Q99581 1-238).
T5 sequence: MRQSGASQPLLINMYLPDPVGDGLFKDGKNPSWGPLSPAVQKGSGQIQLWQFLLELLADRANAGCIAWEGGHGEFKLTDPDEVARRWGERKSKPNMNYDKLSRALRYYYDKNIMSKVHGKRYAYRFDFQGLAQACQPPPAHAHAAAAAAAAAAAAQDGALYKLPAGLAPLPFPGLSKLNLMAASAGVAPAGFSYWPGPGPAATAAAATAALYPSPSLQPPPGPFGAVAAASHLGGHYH
The method in brief:
as §1

The target in experiment [9] is ETV5 (Homo sapiens, UniProt P41161 1-510). A digest of the protocol:
as §1

In experiment [10] the target is ELF4 (Homo sapiens, UniProt Q99607 1-663). The method in brief:
as §1

ELF4, sequence (Q99607 whole entry): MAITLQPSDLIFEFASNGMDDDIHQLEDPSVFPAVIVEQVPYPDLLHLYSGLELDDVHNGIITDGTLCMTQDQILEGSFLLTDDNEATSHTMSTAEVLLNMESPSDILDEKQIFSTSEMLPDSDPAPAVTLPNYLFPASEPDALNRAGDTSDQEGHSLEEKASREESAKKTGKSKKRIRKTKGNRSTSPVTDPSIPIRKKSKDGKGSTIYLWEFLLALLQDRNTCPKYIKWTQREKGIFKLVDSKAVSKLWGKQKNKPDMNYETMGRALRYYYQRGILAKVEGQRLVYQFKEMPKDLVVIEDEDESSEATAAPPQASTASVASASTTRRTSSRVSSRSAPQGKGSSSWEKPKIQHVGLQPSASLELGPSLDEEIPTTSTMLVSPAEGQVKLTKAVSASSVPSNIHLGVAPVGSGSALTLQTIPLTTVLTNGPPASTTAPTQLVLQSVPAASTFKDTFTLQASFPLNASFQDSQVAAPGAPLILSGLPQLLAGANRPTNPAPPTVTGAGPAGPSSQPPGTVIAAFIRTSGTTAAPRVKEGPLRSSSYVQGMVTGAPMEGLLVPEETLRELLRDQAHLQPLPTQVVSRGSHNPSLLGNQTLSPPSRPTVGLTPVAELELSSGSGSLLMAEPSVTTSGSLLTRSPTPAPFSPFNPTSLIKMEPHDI
ELF1, sequence (P32519 whole entry): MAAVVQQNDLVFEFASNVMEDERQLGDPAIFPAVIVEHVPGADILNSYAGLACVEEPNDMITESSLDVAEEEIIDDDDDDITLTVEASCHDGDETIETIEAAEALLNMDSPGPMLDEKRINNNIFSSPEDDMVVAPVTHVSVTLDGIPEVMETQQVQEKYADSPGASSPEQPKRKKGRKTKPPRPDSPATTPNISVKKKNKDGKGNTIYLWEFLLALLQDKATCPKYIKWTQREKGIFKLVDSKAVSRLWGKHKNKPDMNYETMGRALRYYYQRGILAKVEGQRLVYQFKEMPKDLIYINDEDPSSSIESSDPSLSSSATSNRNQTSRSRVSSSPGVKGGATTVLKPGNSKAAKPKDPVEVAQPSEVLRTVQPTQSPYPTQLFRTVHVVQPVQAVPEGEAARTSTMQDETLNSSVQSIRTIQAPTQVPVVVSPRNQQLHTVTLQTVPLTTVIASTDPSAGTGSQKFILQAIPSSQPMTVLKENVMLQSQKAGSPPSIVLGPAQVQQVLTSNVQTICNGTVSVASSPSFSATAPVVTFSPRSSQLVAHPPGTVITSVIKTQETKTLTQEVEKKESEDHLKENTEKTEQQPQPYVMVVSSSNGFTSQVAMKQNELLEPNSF
ETV5, sequence (P41161 whole entry): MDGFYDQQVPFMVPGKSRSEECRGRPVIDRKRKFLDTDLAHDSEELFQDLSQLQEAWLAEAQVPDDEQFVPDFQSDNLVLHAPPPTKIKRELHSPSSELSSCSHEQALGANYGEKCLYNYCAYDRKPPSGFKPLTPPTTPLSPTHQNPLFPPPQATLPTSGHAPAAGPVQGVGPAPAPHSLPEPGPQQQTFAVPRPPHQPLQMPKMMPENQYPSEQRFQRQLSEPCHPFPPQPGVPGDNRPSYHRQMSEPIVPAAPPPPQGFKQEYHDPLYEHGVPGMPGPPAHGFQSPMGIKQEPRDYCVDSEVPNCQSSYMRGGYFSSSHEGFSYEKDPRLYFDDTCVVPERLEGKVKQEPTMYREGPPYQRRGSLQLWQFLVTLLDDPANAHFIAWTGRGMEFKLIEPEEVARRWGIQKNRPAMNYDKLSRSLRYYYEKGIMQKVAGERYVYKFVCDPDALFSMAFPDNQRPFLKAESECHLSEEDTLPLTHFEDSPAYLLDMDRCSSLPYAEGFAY
SPIB, sequence (Q01892 whole entry): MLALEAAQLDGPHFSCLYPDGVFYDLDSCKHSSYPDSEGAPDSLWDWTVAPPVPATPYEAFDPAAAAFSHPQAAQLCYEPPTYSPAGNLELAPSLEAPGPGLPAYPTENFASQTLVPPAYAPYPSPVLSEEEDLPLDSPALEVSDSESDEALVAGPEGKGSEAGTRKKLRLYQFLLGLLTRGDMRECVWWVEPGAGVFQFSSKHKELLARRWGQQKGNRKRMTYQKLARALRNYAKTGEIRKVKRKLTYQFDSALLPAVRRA

For GCCTGC, the binding signal in experiment [1] was 1.13 fold enrichment (6-mer frequency, TF over GST control); in experiment [2] it was 1.07 fold enrichment (6-mer frequency, TF over GST control); in experiment [3], 1.03 fold enrichment (6-mer frequency, TF over GST control); in experiment [4] it was 1.13 fold enrichment (6-mer frequency, TF over GST control); in experiment [5] it was 1.19 fold enrichment (6-mer frequency, TF over GST control); in experiment [6], 1.06 fold enrichment (6-mer frequency, TF over GST control). Further, the binding signal in [7] was 1.18 fold enrichment (6-mer frequency, TF over GST control); in experiment [8] it was 1.11 fold enrichment (6-mer frequency, TF over GST control); in experiment [9], 1.05 fold enrichment (6-mer frequency, TF over GST control); in experiment [10], 1.06 fold enrichment (6-mer frequency, TF over GST control).
